This is an account of results in PubChem BioAssay (NCI).

The panel holds about 83,000 compounds, 20% with a hit somewhere; the sample as a whole holds those more often.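 Method: cells in 96-well plates; compound added at one concentration; 48 h incubation; percent growth measured; values under 10 scored active.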 Values without a mark were called inactive. Calls of active or inactive are those of the source.

The test system of the experiment is HL-60(TB) leukemia. In words: NCI-60 one-dose screen, 48 h (100 = growth as untreated, 0 = no growth, -100 = all killed). The following applies: 10 µM unless noted.
As for `COc1ccc(/C=C/c2nc(Nc3cccc(NC(C)=O)c3)c3ccccc3n2)cc1`, the growth was 78.5%.
As for `COc1ccc(NC(=S)/N=c2\oc3c(OC)cccc3cc2-c2cc3ccccc3[nH]2)cc1`, the figure is 93.1%; as for `CCN(CC)N=Nc1nn(C(=O)Nc2ccc(Cc3ccccc3)cc2)c2ccc(Cl)cc12`, 60.4%; as for `COc1ccc(Nc2cc(C)nc(NCCCNc3ccnc4cc(Cl)ccc34)n2)cc1`, -75.7% (active).
As for `Cc1ccc(/C=C(\C#N)n2nnc3cc(F)c(F)cc32)cc1`, the figure is -1.91% (active).
With `Cc1cc2cc3cc(C)c(N(C)C)cc3nc2cc1N(C)C` the figure was 47.5%.
`Cn1c(=O)c2[nH]c(C(O)C(O)C(O)C(O)CO)nc2n(C)c1=O` (stereo not given): the growth was 100%.
As for `O=C(/C=C/C12c3ccccc3C(c3ccccc31)C1C(=O)NC(=O)C12)c1ccc(I)cc1` (stereo not given), the figure is 6.86% (active).
With `O=C1/C(=C\c2ccc(Cl)cc2)CN(C(=O)c2ccccc2)C/C1=C\c1ccc(Cl)cc1` the figure was 58%; with `C=C(C)c1ccc(/C=N/NC(N)=S)cc1`, 147%; with `O=C(Nc1ncccc1OCc1ccccc1)NC1CCCCCC1`, 57.7%.
As for `N#C/C(=C\c1ccc(-c2cc(C(F)(F)F)ccc2Cl)o1)c1nc(-c2ccco2)cs1`, the figure is 89.2%.
Take `CN(C)c1ccc(C(=C2C=CC(=[N+](C)C)C=C2)c2ccc(N(C)C)cc2)cc1` (tested in a mixture with another compound): the growth was -51.3% (active).
`Cc1ccc2c(n1)C(=O)c1[nH]c3ccccc3c1C2=O`: the growth was 67.8%.
As for `COc1ccc(/C(=C\c2ccc3c(c2)OCO3)C(=O)Nc2nc3ccc(F)cc3s2)cc1OC`, the figure is 93%; as for `C=C(C)C1CCC2(C(=O)O)CCC3(C)C(CCC4C5(C)CCC(O)C(C)(C)C5CCC43C)C12` (stereo not given), -40% (active); as for `CCCSc1nc2ccc(C)cc2cc1/C=[N+](\[O-])c1ccccc1`, 14.1%.
For the molecule `O=C1/C(=C\c2cccn2Cc2ccc(Cl)cc2)c2ccccc2N1c1c(Cl)cccc1Cl`, the growth is 79.7%.
Take `C=C(CNCCO)[C@@H]1CC[C@]2(CO)CC[C@]3(C)[C@H](CC[C@@H]4[C@@]5(C)CCC(N)C(C)(C)[C@@H]5CC[C@]43C)[C@@H]12` (stereo not given in full): the growth was 32.4%.
With `O=c1oc2ccc(Cl)cc2c(=O)n1-c1ccc(I)cc1F` the figure was -46.3% (active); with `C[C@@H]1C=C2C(=O)O[C@@H]3CC[C@H](C1)[C@]23O`, 72.4%.
With `Oc1cccc(CNC2CCCCC2)c1` the figure was 107%; with `O=C(CNC(=O)c1cccc2ccccc12)Nc1ccccc1Oc1ccc(O)cc1`, -13.9% [5 µM] (active); with `O=C1c2ccccc2C(=O)c2c1ccc(C(=O)O)c2[N+](=O)[O-]`, 65.1%.
With `CNc1ccc(NC)c2c1C(=O)c1ccccc1C2=O` the figure was 87.3%.
With `Cc1cc2c(C(C)C)c(O)c(O)c(C=NCCCCC(=O)O)c2c(O)c1-c1c(C)cc2c(C(C)C)c(O)c(O)c(C=NCCCCC(=O)O)c2c1O`, the growth is 42.6%.
With `Cc1ccc(-c2nc([P+](c3ccccc3)(c3ccccc3)c3ccccc3)c(N3C[C@H]4C[C@H](C3)c3cccc(=O)n3C4)o2)cc1` the figure was 36.7%.
As to `O=C(CSc1nccc(Nc2cccc3ccccc23)n1)c1ccc(Cl)cc1`, the growth was 99.2%.
As for `COc1ccc2cc(-c3ccc(-c4ccc(C(=N)N)cc4)s3)ccc2c1`, the figure is 100%; as for `Brc1ccc([I+]c2ccc(Br)cc2)cc1`, -25.6% (active).
With `O=C(NCOC(O)C(Cl)(Cl)Cl)NCOC(O)C(Cl)(Cl)Cl` (stereo not given) the figure was 0.027% (active); with `CCCCCCCC(=O)Nc1nc2[nH]c(CN3CCN(Cc4cccc(I)c4)CC3)c(CN3CCN(Cc4cccc(I)c4)CC3)c2c(=O)[nH]1`, -49.3% (active).
Turning to `CCC(CCNc1cc(OC)cc2cccnc12)CN1C(=O)c2ccccc2C1=O` (stereo not given), the growth was 107%.
As for `COc1cc(N)ccc1Nc1c2ccccc2nc2ccccc12`, the figure is 48.2%; as for `O=c1cc(CSc2nnc(-c3ccc(F)cc3)o2)c2ccc3ccccc3c2o1`, 99.9%.
As for `FC(F)(F)c1[nH]ncc1-c1nc2ccc3[nH]ncc3c2c2c1CCCC2`, the figure is -32.3% (active); as for `COc1cc(C2CC(=O)Nc3c2c(C)nn3-c2nc3ccccc3[nH]2)cc(OC)c1O` (stereo not given), 43.7%.
With `CNC(=O)N/N=C/c1ccc([N+](=O)[O-])o1` the figure was 66.4%; with `NS(=O)(=O)Oc1ccc(NC(=O)C23CC4CC(CC(C4)C2)C3)cc1Cl`, 100%; with `COc1ccc(-c2n[nH]c(=O)c3nc(NC(=S)Nc4ccc(Oc5ccccc5)cc4)sc23)cc1`, 92.9%.
